Laboratory results from PubChem BioAssay.
Values without a mark were called inactive. Activity calls are given as the source filed them.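 Rule for the calls, unless noted: active = compounds that lower survival of HCT116 colon cancer cells in the luminescence readout, no numeric limit stated; inactive = the rest.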

Test: HCT116 colon cancer cell growth inhibition, primary screen, CellTiter-Glo luminescence, NPC library (AID 1117342)
Conditions: at 20 µM (top of the series)

SMILES | inhibition of viability
CC(=O)N(CC(=O)N(C)C)c1ccccc1 | -4.93%
CC(=O)CC/C=C(\C)CC/C=C(\C)CC/C=C(\C)CCC=C(C)C | -35.4%
OCC=Cc1ccccc1 | -0.4%
NC(=O)C(=O)N/N=C/c1ccc([N+](=O)[O-])o1 | 0.3%
CCOC(CN1CCN(CC(C)C(=O)c2ccccc2)CC1)c1ccccc1 (stereo not drawn) | 21.2%
Nc1nnnn1-c1ccccc1 | 5.4%
NC(N)=NN=C(/C=C/c1ccc([N+](=O)[O-])o1)/C=C/c1ccc([N+](=O)[O-])o1 | 99.5% (active)
Nc1ccc(C(=O)Nc2ccccc2N)cc1 | 72.5% (active)
CN1N=C(C(N)=O)CCC1=O | 15.3%
C=CCNc1nc(NCC=C)nc(N2CCN(C(c3ccc(F)cc3)c3ccc(F)cc3)CC2)n1 | 49.1%
Nc1ccc(S(=O)(=O)Nc2ccccc2)cc1 | -1.7%
CN(C)CCN(Cc1ccsc1)c1ccccn1 | 5.1%
NCc1ccccc1Sc1ccccc1CO | 6.13%
CCCCCCCCCCCCCCCC[N+](C)(C)CC | 99.1% (active)
COc1cc(NS(=O)(=O)c2ccc(N)cc2)nc(C)n1 | -4.3%
C=Cc1c(C)c2cc3nc(cc4[nH]c(cc5nc(cc1[nH]2)C(C)=C5CCC(=O)O)c(CCC(=O)OC)c4C)[C@@]1(C)C3=CC=C(C(=O)OC)[C@@H]1C(=O)OC | 92.4% (active)
N[C@H]1CN(c2c(F)cc3c(=O)c(C(=O)O)cn(C4C[C@@H]4F)c3c2Cl)CC12CC2 (stereo partly drawn) | 34.3%
NC(=O)NC1N=C([O][Al])NC1=O (stereo not drawn) | 2.07%
Cc1cccc(C)c1NC(=O)CN1CCCC1 | 37.9%
CC(=O)Nc1ccc(/C=N/NC(N)=S)cc1 | 13.3%

SMILES | inhibition of viability
NCCNc1cccc2ccccc12 | 17.2%
O=c1[nH]c(=O)n([C@H]2O[C@H](CO)[C@@H](O)[C@@H]2O)cc1/C=C\Br | -27.5%
O=C1NC(c2ccccc2)(c2ccccc2)C(=O)N1COP(=O)(O)O | -8.63%
CCN(CC)CCSC(=O)C(c1ccccc1)c1ccccc1 | 1%
O=C(O)Cc1csc(-c2ccc(Cl)cc2)n1 | -9.9%
COc1cc2nc(Cl)nc(N)c2cc1OC | 22.3%
NC(=S)N=Nc1ccc(NN=C(N)N)cc1 | 4.5%
C[C@@H](O)[C@H](N)C(=O)O | -31.1%
Cc1cnc(NS(=O)(=O)c2ccc(N)cc2)nc1 | -6.6%
CCCCCOc1ccc(C2SC(=O)NC2=O)cc1OCC (stereo not drawn) | 32.6%
FC1(F)C(F)(F)C(F)(F)C2(F)C(F)(F)C(F)(F)C(F)(F)C(F)(F)C2(F)C1(F)F (stereo not drawn) | -2.93%
CCCCC[C@H](O)C=C[C@H]1[C@H](O)CC(=O)[C@H]1CC=CCCCC(=O)O | -14.5%
Cc1cc(N)c2cc(NC(=O)Nc3ccc4nc(C)cc(N)c4c3)ccc2n1 | 64% (active)
CCCCC(O)/C=C(C)/C=C/C=C/C(=O)N1CCCC1=O (stereo not drawn) | 37.5%
CC(C)(C)c1nnc(NS(=O)(=O)c2ccc(N)cc2)s1 | -2.9%
CC1(C)OC[C@@H](COC(=O)CCc2ccc(OC[C@@H](O)CNCCNC(=O)N3CCOCC3)cc2)O1 | 8%
CC(CCc1ccc2c(c1)OCO2)NN (stereo not drawn) | 84.6% (active)
CCCOc1ccc2c(c1)CC[C@@H]1[C@@H]2CC[C@]2(C)C(OC)CC[C@@H]12 (stereo partly drawn) | 56% (active)
CC/C=C(\C(=O)N[C@@H]1C(=O)N2C(C(=O)OCOC(=O)C(C)(C)C)=C(COC(N)=O)CS[C@H]12)c1csc(N)n1 | -6.4%

Test: reduced SW480 viability measured with CellTiter-Glo, NPC library, primary (AID 1117343;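 active = compounds that lower viability of the colon cancer cells in the luminescence readout, with no numeric limit stated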)
Conditions: CellTiter-Glo luminescence; at 20 µM (top of the series)

SMILES | viability decrease (inhibition)
CC(=O)N(CC(=O)N(C)C)c1ccccc1 | 36.7%
CC(=O)CC/C=C(\C)CC/C=C(\C)CC/C=C(\C)CCC=C(C)C | 34.2% (active)
OCC=Cc1ccccc1 | -0.8%
NC(=O)C(=O)N/N=C/c1ccc([N+](=O)[O-])o1 | 89.2% (active)
CCOC(CN1CCN(CC(C)C(=O)c2ccccc2)CC1)c1ccccc1 (stereo not drawn) | 0.6%
Nc1nnnn1-c1ccccc1 | 56.4% (active)
NC(N)=NN=C(/C=C/c1ccc([N+](=O)[O-])o1)/C=C/c1ccc([N+](=O)[O-])o1 | 102% (active)
Nc1ccc(C(=O)Nc2ccccc2N)cc1 | 64.9% (active)
CN1N=C(C(N)=O)CCC1=O | -11.3%
C=CCNc1nc(NCC=C)nc(N2CCN(C(c3ccc(F)cc3)c3ccc(F)cc3)CC2)n1 | 56.9% (active)
Nc1ccc(S(=O)(=O)Nc2ccccc2)cc1 | 5.2%
CN(C)CCN(Cc1ccsc1)c1ccccn1 | -0.5%
NCc1ccccc1Sc1ccccc1CO | 29.2%
CCCCCCCCCCCCCCCC[N+](C)(C)CC | 102% (active)
COc1cc(NS(=O)(=O)c2ccc(N)cc2)nc(C)n1 | -9%
C=Cc1c(C)c2cc3nc(cc4[nH]c(cc5nc(cc1[nH]2)C(C)=C5CCC(=O)O)c(CCC(=O)OC)c4C)[C@@]1(C)C3=CC=C(C(=O)OC)[C@@H]1C(=O)OC | 98.2% (active)
N[C@H]1CN(c2c(F)cc3c(=O)c(C(=O)O)cn(C4C[C@@H]4F)c3c2Cl)CC12CC2 (stereo partly drawn) | 54.7% (active)
NC(=O)NC1N=C([O][Al])NC1=O (stereo not drawn) | 19.8%
Cc1cccc(C)c1NC(=O)CN1CCCC1 | 3.5%
CC(=O)Nc1ccc(/C=N/NC(N)=S)cc1 | 13%

SMILES | viability decrease (inhibition)
NCCNc1cccc2ccccc12 | 51.5% (active)
O=c1[nH]c(=O)n([C@H]2O[C@H](CO)[C@@H](O)[C@@H]2O)cc1/C=C\Br | -23.9%
O=C1NC(c2ccccc2)(c2ccccc2)C(=O)N1COP(=O)(O)O | -3.4%
CCN(CC)CCSC(=O)C(c1ccccc1)c1ccccc1 | 5.1%
O=C(O)Cc1csc(-c2ccc(Cl)cc2)n1 | -3.2%
COc1cc2nc(Cl)nc(N)c2cc1OC | -4.5%
NC(=S)N=Nc1ccc(NN=C(N)N)cc1 | 25%
C[C@@H](O)[C@H](N)C(=O)O | 13.3%
Cc1cnc(NS(=O)(=O)c2ccc(N)cc2)nc1 | 7.7%
CCCCCOc1ccc(C2SC(=O)NC2=O)cc1OCC (stereo not drawn) | 6.6%
FC1(F)C(F)(F)C(F)(F)C2(F)C(F)(F)C(F)(F)C(F)(F)C(F)(F)C2(F)C1(F)F (stereo not drawn) | 21.7%
CCCCC[C@H](O)C=C[C@H]1[C@H](O)CC(=O)[C@H]1CC=CCCCC(=O)O | 25.3%
Cc1cc(N)c2cc(NC(=O)Nc3ccc4nc(C)cc(N)c4c3)ccc2n1 | 144% (active)
CCCCC(O)/C=C(C)/C=C/C=C/C(=O)N1CCCC1=O (stereo not drawn) | 59.3% (active)
CC(C)(C)c1nnc(NS(=O)(=O)c2ccc(N)cc2)s1 | 54.4% (active)
CC1(C)OC[C@@H](COC(=O)CCc2ccc(OC[C@@H](O)CNCCNC(=O)N3CCOCC3)cc2)O1 | 33.8%
CC(CCc1ccc2c(c1)OCO2)NN (stereo not drawn) | 97.6% (active)
CCCOc1ccc2c(c1)CC[C@@H]1[C@@H]2CC[C@]2(C)C(OC)CC[C@@H]12 (stereo partly drawn) | 103% (active)
CC/C=C(\C(=O)N[C@@H]1C(=O)N2C(C(=O)OCOC(=O)C(C)(C)C)=C(COC(N)=O)CS[C@H]12)c1csc(N)n1 | -3.4%
